In all, about 100,000 compounds went through this assay and about 770 (0.77%) were called active. Rule as the data show it: active = inhibition above about 50%; inactive = the rest. Shown is part of a subset that was picked to be rich in actives.
molecular target: Gag-Pol polyprotein (Human immunodeficiency virus type 1 group M subtype B (isolate HXB2)) (UniProt P04585); experiment: RNase H inhibition, HIV 1 Gag Pol polyprotein, FRET biochemical assay, screening (AID 372); conditions: HIV-1 RT RNase H, FRET RNA/DNA substrate fluorescence; at 10 µM; active compounds read high

SMILES | inhibition
COc1cccc(NC(=O)Nc2nnc(-c3ccccc3F)s2)c1 | 53% (active)
Cc1ccc(S(=O)(=O)NC(=O)OC(c2ccccc2)C(F)(F)F)cc1 (stereo not drawn) | 0% (inactive)
COc1ccc(C(=O)Nc2ccc(NC(=O)c3ccc(OC)cc3)cc2)cc1 | 16% (inactive)
O=C1/C(=C\c2ccc(O)c(O)c2)SC(=S)N1c1cccc2ccccc12 | 72% (active)
Oc1ccc(Br)cc1/C=N/c1c(-c2ccco2)nc2ccccn12 | 15% (inactive)
Cc1ccc2nc(/C(C#N)=C/c3ccc(-c4cc([N+](=O)[O-])ccc4O)o3)[nH]c2c1 | 6% (inactive)
COc1ccc(S(=O)(=O)N(CCc2ccccc2)CC(=O)NCC2CCCO2)cc1 (stereo not drawn) | 2% (inactive)
O=C(Cn1c(NCCO)nc2ccccc21)c1cccc2ccccc12 | 21% (inactive)
O=[N+]([O-])c1ccccc1C=Nc1cccc2ccccc12 | 6% (inactive)
COc1nc(S(=O)(=O)c2ccc(C)cc2)c(Cl)s1 | 0% (inactive)
COc1ccc(C2CC(=O)C=C(Nc3ccccc3N)C2)cc1OC (stereo not drawn) | 10% (inactive)
C=CCn1c(-c2nonc2NC(C)=O)nc2ccccc21 | 42% (inactive)
COc1ccc(-n2nc3cc(C)c(NC(=O)c4ccc([N+](=O)[O-])cc4)cc3n2)cc1 | 10% (inactive)
Cc1ccc(NC(=O)c2ccc3c(c2)C(=O)N(c2ccc([N+](=O)[O-])cc2)C3=O)cc1 | 17% (inactive)
O=C1NC(=O)c2ccc3c4c(ccc1c24)CC3 | 2% (inactive)
Cc1ccc(OCCOC(=O)Nc2ccc(Cl)c(Cl)c2)cc1 | 46% (inactive)
O=[N+]([O-])c1ccc(Cl)c(C=Nn2c(-c3ccc(Cl)cc3Cl)n[nH]c2=S)c1 | 16% (inactive)
Cc1cc2nc(-c3ccc(NC(=O)c4ccc(-c5ccccc5[N+](=O)[O-])o4)cc3)oc2cc1C | 52% (active)
Oc1ccc(/C=N/Nc2nncc(-c3ccccc3)n2)cc1 | 5% (inactive)
S=C(NCCc1ccccc1)Nc1ccc(Cl)cc1Cl | 46% (inactive)
Nc1c(S(=O)(=O)O)cc(S(=O)(=O)O)c2cccc(O)c12 | 23% (inactive)
CC1CC(N(C(=O)c2ccc(Cl)cc2)c2ccccc2)c2ccccc2N1 (stereo not drawn) | 10% (inactive)
COc1ccc(C(=O)/C=C/c2ccc(NC(=O)c3ccc(I)cc3)cc2)cc1 | 60% (active)
Ic1cccc(-c2nc(-c3ccncc3)no2)c1 | 59% (active)
Cc1cc(C)c2oc(-c3cccc(NC(=O)Cc4ccc(Cl)cc4)c3)nc2c1 | 25% (inactive)

SMILES | inhibition
Cc1ccccc1C(=O)NC(=S)Nc1ccc2c3c(cccc13)CC2 | 21% (inactive)
COc1cc(NC(=O)c2ccc(Cl)c([N+](=O)[O-])c2)ccc1NC(=O)c1ccco1 | 5% (inactive)
O=C(COc1ccc2ccccc2c1)N/N=C\c1cc(O)c(O)c(Br)c1 | 73% (active)
O=C(COc1ccccc1[N+](=O)[O-])N/N=C/c1cc(I)ccc1O | 5% (inactive)
CCCOC(=O)C1=C(C)NC2=C(C(=O)CC(c3ccccc3)C2)C1c1ccccc1Br (stereo not drawn) | 58% (active)
C=CCn1cc(/C=c2\sc3n(c2=O)C(c2ccc(OC)cc2)C(C(=O)OCC)=C(C)N=3)c2ccccc21 (stereo not drawn) | 15% (inactive)
O=C(Nc1ccc2oc(-c3ccc(F)cc3)nc2c1)c1ccc(Cl)c([N+](=O)[O-])c1 | 11% (inactive)
Cc1cc(I)ccc1NC(=O)c1ccccc1F | 8% (inactive)
CCN(CC)S(=O)(=O)c1cc(-c2nnc(-c3ccc(C)cc3)o2)ccc1C | 3% (inactive)
COc1ccc2nc(-c3ccccc3)c(-c3ccccc3)nc2c1 | 6% (inactive)
COc1cc(OC)c(OC)cc1CN1CCN(C/C=C/c2ccccc2)CC1 | 14% (inactive)
CSc1nc(-c2ccccc2)c(C#N)c(=O)n1C | 15% (inactive)
Cc1ccccc1N1C(=O)c2cccnc2C1=O | 22% (inactive)
Cc1c(O)ccc(C(=O)Cc2ccccc2Cl)c1O | 10% (inactive)
O=C(/C=C/c1ccccc1F)c1c(-c2ccccc2)c2cc(Cl)ccc2[nH]c1=O | 48% (inactive)
COc1ccc(N2CC(C(=O)N/N=C/c3ccc(OC)c(OC)c3)CC2=O)cc1 (stereo not drawn) | 3% (inactive)
CCOc1ccc(C(=O)Nc2cccc(NC(=O)c3ccccc3Cl)c2)cc1 | 8% (inactive)
Cc1c(O)ccc2c(=O)c(-c3ccccc3Cl)coc12 | 9% (inactive)
COc1ccc(Cc2cnc(NC(=O)c3ccccc3Cl)s2)cc1 | 11% (inactive)
COc1ccc(C(=O)NC(=S)Nc2ccc(-c3nc4ccccc4[nH]3)cc2)cc1[N+](=O)[O-] | 60% (active)
CC(/C=C(\NC(=O)c1ccccc1)C(=O)N/N=C/c1cccc([N+](=O)[O-])c1)=C\c1ccccc1 | 6% (inactive)
Cc1cc(Cl)ccc1OCC(=O)Nc1ccccc1C(N)=O | 7% (inactive)
Cc1ccc(-c2n[nH]c(=S)n2/N=C/c2cc(Br)ccc2O)cc1 | 15% (inactive)
COC(=O)C1=C(C)N(Cc2ccccc2)C(=O)/C1=C\c1cccs1 | 4% (inactive)
CC(C)(C)c1cc(C(=O)Nc2nsc(-c3ccccc3)n2)cc(C(C)(C)C)c1 | 7% (inactive)

SMILES | inhibition
CCc1ccc2oc(-c3ccc(NC(=S)NC(=O)c4cccc(Cl)c4)cc3)nc2c1 | 17% (inactive)
O=C1NC(=S)NC(=O)C1=Cc1cc(Br)ccc1OCc1cccc2ccccc12 | 32% (inactive)
CCOc1c(Br)cc(/C=C2N=C(/C=C/c3ccccc3)OC/2=O)cc1OC | 9% (inactive)
COc1ccc(C2/C(=C(/O)c3ccc(Cl)cc3)C(=O)C(=O)N2CCCC(=O)O)cc1 (stereo not drawn) | 4% (inactive)
COc1ccc(C(=O)OCC(=O)c2ccc([N+](=O)[O-])cc2)cc1OC | 7% (inactive)
Cc1ccc(S(=O)(=O)/N=C2/C=C(Cl)C(=O)c3ccccc32)cc1 | 20% (inactive)
CCc1c(C)c2ccc(OC)c(C)c2oc1=O | 8% (inactive)
COc1ccc(/C=C/C(=O)c2c(-c3ccccc3)c3cc(Cl)ccc3[nH]c2=O)cc1OC | 11% (inactive)
COc1ccc(N2C(=O)c3cccc4c([N+](=O)[O-])ccc(c34)C2=O)cc1 | 16% (inactive)
COc1cccc(OCCCCOc2ncnc3ccccc23)c1 | 10% (inactive)
CC1=C(C(=O)OC2CCCCCC2)C(c2ccc(C)cc2)NC(=O)N1 (stereo not drawn) | 36% (inactive)
CCCCCOc1ccc(/C=N\Nc2nc(-c3ccccc3)cc(-c3ccccc3)n2)cc1 | 8% (inactive)
CCOc1ccc(C(=O)Nc2ccc(Br)cn2)cc1Cl | 4% (inactive)
CCCN(CCC)CCCNC(=O)/C=N\O | 6% (inactive)
COc1ccccc1/C=C/C(=O)c1c(-c2ccccc2)c2cc(Cl)ccc2[nH]c1=O | 60% (active)
O=C(Nc1ccccc1C(=O)N1CCCC1)c1ccccc1 | 0% (inactive)
Clc1cccc(-c2nnc(-c3ccc4c(c3)OCO4)o2)c1 | 15% (inactive)
COc1cc(/C=C2\C(=O)N(c3nc(-c4ccc(Cl)cc4)cs3)N=C2C)cc(OC)c1OC | 45% (inactive)
Cc1cc(Cl)ccc1OC(=O)c1ccc(Cl)cc1 | 51% (active)
O=C(Nc1ccc(Nc2ccccc2)cc1)c1cccc2ccccc12 | 50% (active)
CCOc1ccc(N2C(=O)NC(=O)/C(=C\c3ccccc3)C2=O)cc1 | 0% (inactive)
CCOc1ccc(N(CC(=O)Nc2cccc(Br)c2)S(C)(=O)=O)cc1 | 12% (inactive)
O=C(COC(=O)c1ccccc1I)c1ccc2c(c1)OCCO2 | 57% (active)
O=C(Nc1ccc2oc(-c3ccc(I)cc3)nc2c1)c1ccc2c(c1)OCCO2 | 15% (inactive)
O=C1C=CC(=NS(=O)(=O)c2ccc(Cl)cc2)C=C1 | 28% (inactive)

SMILES | inhibition
S=C(NCCOc1cccc2ccccc12)Nc1cccc2ccccc12 | 45% (inactive)
CCOC(=O)C1=C(C)N=c2s/c(=C/c3ccc(-c4ccc(C)c([N+](=O)[O-])c4)o3)c(=O)n2C1c1ccc(N(C)C)cc1 (stereo not drawn) | 43% (inactive)
CC(=O)/C(=C(/C)O)c1ncc(-c2ccccc2)s1 | 12% (inactive)
Cc1ccc(-c2nc3ccccc3c(=O)[nH]2)cc1 | 7% (inactive)
CC1=C(C(=O)OCCOc2ccccc2)C(c2ccc(O)cc2)C2=C(CC(c3ccccc3)CC2=O)N1 (stereo not drawn) | 9% (inactive)
O=C(NC(=S)Nc1ccccc1[N+](=O)[O-])c1ccc(-c2ccccc2)cc1 | 13% (inactive)
CCOC(=O)C1=C(C)N=c2s/c(=C\c3ccc(-c4ccc(C)c([N+](=O)[O-])c4)o3)c(=O)n2C1c1ccc(OC)cc1 (stereo not drawn) | 21% (inactive)
O=C(NN1C(=O)/C(=C/c2ccc(O)cc2)SC1=S)c1ccccc1Br | 5% (inactive)
CC(=O)Oc1ccc(/C=C(/NC(=O)c2ccccc2)C(=O)NCCO)cc1 | 7% (inactive)
O=[N+]([O-])c1ccc(C=Nc2ccc(F)cc2)s1 | 21% (inactive)
Cc1cc(Cl)ccc1OCC(=O)Nc1cc(Cl)c(Cl)cc1Cl | 5% (inactive)
O=C1C(N2CCOCC2)=C/C(=N\S(=O)(=O)c2ccc(Cl)cc2)c2ccccc21 | 61% (active)
CCOc1ccc(N(CC(=O)Nc2cccc(C)c2)S(C)(=O)=O)cc1 | 17% (inactive)
CC1=C(C(=O)Nc2ccccc2)C(c2cccc(Br)c2)NC(=S)N1 (stereo not drawn) | 8% (inactive)
COc1ccc(C2CC(=O)C3=C(C2)NC(C)=C(C(=O)OCc2ccccc2)C3c2cc(OC)c(OC)c(OC)c2)cc1 (stereo not drawn) | 10% (inactive)
Brc1ccc(CN2CCN(c3ncccn3)CC2)s1 | 1% (inactive)
CC1=C(C(=O)Nc2ccc(Br)cc2)C(c2ccccc2)NC(=O)N1 (stereo not drawn) | 18% (inactive)
COc1ccc(C=Nc2ccc(C)c(F)c2)cc1OC | 6% (inactive)
Cc1ccc(NC(=O)CC2SC(=Nc3ccccc3)N(c3ccccc3)C2=O)cc1 (stereo not drawn) | 5% (inactive)
C#CCOc1ccc(/C=C2/C(=O)NC(=O)N(c3ccccc3F)C2=O)cc1 | 0% (inactive)
O=C(Nc1nc(-c2ccc(Cl)cc2)cs1)c1ccc([N+](=O)[O-])cc1 | 51% (active)
O=C(c1ccc(Cl)c(Cl)c1)c1ccc(N2CCCCC2)c([N+](=O)[O-])c1 | 19% (inactive)
O=C(CCCN1C(=O)/C(=C/c2ccccc2Cl)SC1=S)Nc1cccc(F)c1 | 14% (inactive)
